{
  "source": "PubChem BioAssay (EPA / NIEHS)",
  "note": "Activity calls are given as the source filed them. How the source made its calls: active means hit-call score of the fitted dose curve at least 0.9, where 1 is the maximum; inactive means score below 0.9.",
  "data": [
    {"target": "Estrogen receptor (Homo sapiens) (UniProt P03372)", "sequence (P03372 whole entry, looked up)": "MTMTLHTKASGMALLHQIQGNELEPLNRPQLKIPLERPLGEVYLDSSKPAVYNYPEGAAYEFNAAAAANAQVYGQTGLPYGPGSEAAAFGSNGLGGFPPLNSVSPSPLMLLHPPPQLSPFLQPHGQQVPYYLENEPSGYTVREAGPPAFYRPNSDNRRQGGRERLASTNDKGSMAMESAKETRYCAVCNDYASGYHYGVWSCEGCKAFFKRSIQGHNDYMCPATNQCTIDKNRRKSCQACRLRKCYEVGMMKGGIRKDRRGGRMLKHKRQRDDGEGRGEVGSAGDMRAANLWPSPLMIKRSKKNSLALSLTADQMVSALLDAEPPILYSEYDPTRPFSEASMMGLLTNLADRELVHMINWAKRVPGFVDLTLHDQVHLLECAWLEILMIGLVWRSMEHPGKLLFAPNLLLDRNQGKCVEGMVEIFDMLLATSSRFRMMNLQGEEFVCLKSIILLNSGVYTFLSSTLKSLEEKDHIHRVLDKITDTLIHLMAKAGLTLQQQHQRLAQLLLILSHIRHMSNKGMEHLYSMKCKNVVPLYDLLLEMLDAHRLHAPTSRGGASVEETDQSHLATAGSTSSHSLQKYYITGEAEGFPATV", "test": "OT_ERa_GFPERaERE_0480: Odyssey Thera (OT) 8-hour HeLa Transcription Induction Assay for Estrogen Receptor (AID 2283381)", "description": "OT_ERa_GFPERaERE_0480 is a cell-based, single-readout assay that uses HeLa, a human cervix cell line, with measurements taken at 8 hours after chemical dosing in a 384-well plate.OT_ERa_GFPERaERE_0480 is one of one assay component(s) measured or calculated from the OT_ERa_GFPERaERE_0480 assay. It is designed to make measurements of fluorescent protein induction, a form of inducible reporter, as detected with optical microscopy: fluorescence microscopy signals by Microscopy technology.Data from the assay component OT_ERa_GFPERaERE_0480 was analyzed into 1 assay endpoint. This assay endpoint, OT_ERa_EREGFP_0480, was analyzed in the positive analysis fitting direction relative to DMSO as the negative control and baseline of activity. Using a type of inducible reporter, measures of receptor for gain-of-signal activity can be used to understand the reporter gene at the pathway-level as they relate to the gene ESR1. Furthermore, this assay endpoint can be referred to as a primary readout, because the performed assay has only produced 1 assay endpoint. To generalize the intended target to other relatable targets, this assay endpoint is annotated to the nuclear receptor intended target family, where the subfamily is steroidal.\nAll assay endpoints are quantified using high content image analysis algorithms.", "values": [
      {"smiles": "CC(=O)OC(C)c1ccccc1", "note": "(stereo not given)", "outcome": "inactive"},
      {"smiles": "CCC[Si](OC)(OC)OC", "outcome": "inactive"},
      {"smiles": "CCCCC(CC)COC(=O)/C=C/c1ccc(OC)cc1", "note": "(stereo not given)", "outcome": "inactive"},
      {"smiles": "CCOC(=O)c1ccccc1C", "outcome": "inactive"},
      {"smiles": "CCCCCCO", "outcome": "inactive"},
      {"smiles": "CC(=O)c1ccccc1O", "outcome": "inactive"},
      {"smiles": "CCC(C)(O)CCCC(C)C", "note": "(stereo not given)", "outcome": "inactive"},
      {"smiles": "CCCCCC(=O)OCC", "outcome": "inactive"},
      {"smiles": "CCN1CN(CC)CN(CC)C1", "outcome": "inactive"},
      {"smiles": "CCCCCCOC(=O)CCCCC(=O)OCCCCCC", "outcome": "inactive"},
      {"smiles": "CC(=O)OCc1ccccc1", "outcome": "inactive"},
      {"smiles": "CN(C)Cc1cc(CN(C)C)c(O)c(CN(C)C)c1", "outcome": "inactive"},
      {"smiles": "NC(=O)Nc1ccccc1", "outcome": "inactive"},
      {"smiles": "COc1ccc(C(=O)c2ccccc2)c(O)c1", "outcome": "inactive"},
      {"smiles": "CC1=CCC2CC1C2(C)C", "note": "(stereo not given)", "outcome": "inactive"},
      {"smiles": "CCCCCCCCC(CO)CCCCCC", "note": "(stereo not given)", "outcome": "inactive"},
      {"smiles": "C/C=C/C=C/CCCCCCCO", "outcome": "inactive"},
      {"smiles": "Cc1ccc([N+](=O)[O-])cc1N", "outcome": "inactive"},
      {"smiles": "CCOC(=O)C1=NOC(c2ccccc2)(c2ccccc2)C1", "outcome": "inactive"},
      {"smiles": "Nc1ccc(C(=O)O)cc1", "outcome": "inactive"},
      {"smiles": "C=CCOC(=O)c1ccc(C(=O)OCC=C)c(C(=O)OCC=C)c1", "outcome": "inactive"},
      {"smiles": "CCCCCCCCCC(C)=O", "outcome": "inactive"},
      {"smiles": "CC1=NN(c2ccc(S(=O)(=O)O)cc2)C(=O)C1N=Nc1ccccc1", "note": "(stereo not given)", "outcome": "inactive"},
      {"smiles": "CC(C)(c1ccccc1)c1ccc(Nc2ccc(C(C)(C)c3ccccc3)cc2)cc1", "outcome": "inactive"},
      {"smiles": "CCCCCCCO", "outcome": "inactive"},
      {"smiles": "O=C(OCc1ccccc1)c1ccc(O)cc1", "outcome": "inactive"},
      {"smiles": "Cc1cc(C)n(CO)n1", "outcome": "inactive"},
      {"smiles": "CC(C)=CCCC(C)=CC#N", "outcome": "inactive"},
      {"smiles": "C=C[Si](OCCOC)(OCCOC)OCCOC", "outcome": "inactive"},
      {"smiles": "O=C(O)c1cc(O)c2ccccc2c1O", "AC50": "18.1 µM (active)"},
      {"smiles": "CCCCC(C=O)CC", "note": "(stereo not given)", "outcome": "inactive"},
      {"smiles": "O=C(OCCc1ccccc1)c1ccccc1", "outcome": "inactive"},
      {"smiles": "CCCCc1ccc(Cl)cc1", "outcome": "inactive"},
      {"smiles": "CC1(C)[C@@H]2CC[C@@]1(C)C(=O)C2", "outcome": "inactive"},
      {"smiles": "CC(C)c1ccc(O)c(C(C)C)c1", "outcome": "inactive"},
      {"smiles": "CO[Si](C)(C)OC", "outcome": "inactive"},
      {"smiles": "CC1=CC=C(C(C)C)CC1", "AC50": "23.6 µM (active)"},
      {"smiles": "CCCCCCC=O", "outcome": "inactive"},
      {"smiles": "COc1cc(O)c(C(=O)c2ccccc2)cc1S(=O)(=O)O", "outcome": "inactive"},
      {"smiles": "CCc1occc(=O)c1O", "outcome": "inactive"}
    ]}
  ]
}
